Test results from ChEMBL document CHEMBL2218924, “A broad activity screen in support of a chemogenomic map for kinase signalling research and drug discovery” (Biochem J, 2013).

Legend:
[1] = target: T1, Ephrin type-A receptor 3 (Homo sapiens) (UniProt P29320); conditions: at 10 µM
T1 sequence (whole entry): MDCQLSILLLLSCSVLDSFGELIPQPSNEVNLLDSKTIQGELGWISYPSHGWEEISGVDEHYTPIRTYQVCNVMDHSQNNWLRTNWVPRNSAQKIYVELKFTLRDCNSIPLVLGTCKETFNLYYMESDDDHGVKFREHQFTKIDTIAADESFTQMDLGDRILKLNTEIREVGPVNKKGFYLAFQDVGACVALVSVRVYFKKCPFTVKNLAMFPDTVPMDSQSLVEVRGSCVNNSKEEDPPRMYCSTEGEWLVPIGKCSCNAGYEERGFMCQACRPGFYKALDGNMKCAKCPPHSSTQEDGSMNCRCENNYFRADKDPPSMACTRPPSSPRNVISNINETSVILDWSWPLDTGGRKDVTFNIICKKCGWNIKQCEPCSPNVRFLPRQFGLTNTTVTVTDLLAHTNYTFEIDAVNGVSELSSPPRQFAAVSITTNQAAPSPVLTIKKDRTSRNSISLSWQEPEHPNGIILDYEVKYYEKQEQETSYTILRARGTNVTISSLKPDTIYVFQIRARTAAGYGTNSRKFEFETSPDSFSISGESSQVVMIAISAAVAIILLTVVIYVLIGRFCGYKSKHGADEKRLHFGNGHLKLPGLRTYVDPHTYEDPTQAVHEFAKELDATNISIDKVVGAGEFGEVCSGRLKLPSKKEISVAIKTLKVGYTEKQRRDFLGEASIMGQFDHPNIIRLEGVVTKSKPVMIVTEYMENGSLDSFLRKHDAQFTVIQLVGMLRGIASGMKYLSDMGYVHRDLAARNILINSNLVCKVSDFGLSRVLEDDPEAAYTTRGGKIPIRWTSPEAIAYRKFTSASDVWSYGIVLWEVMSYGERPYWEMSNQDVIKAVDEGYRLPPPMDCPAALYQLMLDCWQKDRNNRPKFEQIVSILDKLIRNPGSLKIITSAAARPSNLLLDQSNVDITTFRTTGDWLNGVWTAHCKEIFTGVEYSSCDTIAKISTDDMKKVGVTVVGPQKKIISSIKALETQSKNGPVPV

[2] = target: Ephrin type-A receptor 5 (Homo sapiens) (UniProt P54756); conditions: at 1 µM
[3] = target: Ephrin type-A receptor 7 (Homo sapiens) (UniProt Q15375); conditions: at 1 µM
[4] = target: Ephrin type-A receptor 7 (Homo sapiens) (UniProt Q15375); conditions: at 10 µM
[5] = target: T2, Ephrin type-A receptor 8 (Homo sapiens) (UniProt P29322); conditions: at 1 µM
T2 sequence (whole entry): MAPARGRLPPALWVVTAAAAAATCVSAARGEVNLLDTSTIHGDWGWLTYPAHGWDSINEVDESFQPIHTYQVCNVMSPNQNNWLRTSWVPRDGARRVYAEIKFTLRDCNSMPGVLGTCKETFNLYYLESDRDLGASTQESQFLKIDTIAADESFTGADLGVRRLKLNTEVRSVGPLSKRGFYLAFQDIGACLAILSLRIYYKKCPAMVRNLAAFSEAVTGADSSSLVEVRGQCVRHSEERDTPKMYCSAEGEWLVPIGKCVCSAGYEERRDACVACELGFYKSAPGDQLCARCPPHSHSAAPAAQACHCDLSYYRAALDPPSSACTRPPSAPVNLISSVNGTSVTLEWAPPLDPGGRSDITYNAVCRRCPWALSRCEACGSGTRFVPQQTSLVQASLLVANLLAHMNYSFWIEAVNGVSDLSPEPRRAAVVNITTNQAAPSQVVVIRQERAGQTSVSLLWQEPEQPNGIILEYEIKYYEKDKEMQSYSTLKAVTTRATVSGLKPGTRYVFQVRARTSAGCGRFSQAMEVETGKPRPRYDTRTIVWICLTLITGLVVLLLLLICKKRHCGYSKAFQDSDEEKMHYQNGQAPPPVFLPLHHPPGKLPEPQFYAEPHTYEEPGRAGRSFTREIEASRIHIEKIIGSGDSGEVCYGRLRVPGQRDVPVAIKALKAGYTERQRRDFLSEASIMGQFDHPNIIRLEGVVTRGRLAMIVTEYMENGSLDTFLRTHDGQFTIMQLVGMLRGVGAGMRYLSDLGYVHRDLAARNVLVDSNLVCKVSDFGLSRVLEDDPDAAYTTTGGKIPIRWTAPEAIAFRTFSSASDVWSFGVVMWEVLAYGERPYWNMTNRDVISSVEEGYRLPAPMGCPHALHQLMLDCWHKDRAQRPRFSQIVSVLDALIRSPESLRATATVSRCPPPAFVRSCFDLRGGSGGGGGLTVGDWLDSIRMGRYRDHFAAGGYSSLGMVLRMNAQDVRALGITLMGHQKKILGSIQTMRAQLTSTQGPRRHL

[6] = target: T2, Ephrin type-A receptor 8 (Homo sapiens); conditions: at 10 µM
[7] = target: T3, Ephrin type-B receptor 4 (Homo sapiens) (UniProt P54760); conditions: at 1 µM
T3 sequence (whole entry): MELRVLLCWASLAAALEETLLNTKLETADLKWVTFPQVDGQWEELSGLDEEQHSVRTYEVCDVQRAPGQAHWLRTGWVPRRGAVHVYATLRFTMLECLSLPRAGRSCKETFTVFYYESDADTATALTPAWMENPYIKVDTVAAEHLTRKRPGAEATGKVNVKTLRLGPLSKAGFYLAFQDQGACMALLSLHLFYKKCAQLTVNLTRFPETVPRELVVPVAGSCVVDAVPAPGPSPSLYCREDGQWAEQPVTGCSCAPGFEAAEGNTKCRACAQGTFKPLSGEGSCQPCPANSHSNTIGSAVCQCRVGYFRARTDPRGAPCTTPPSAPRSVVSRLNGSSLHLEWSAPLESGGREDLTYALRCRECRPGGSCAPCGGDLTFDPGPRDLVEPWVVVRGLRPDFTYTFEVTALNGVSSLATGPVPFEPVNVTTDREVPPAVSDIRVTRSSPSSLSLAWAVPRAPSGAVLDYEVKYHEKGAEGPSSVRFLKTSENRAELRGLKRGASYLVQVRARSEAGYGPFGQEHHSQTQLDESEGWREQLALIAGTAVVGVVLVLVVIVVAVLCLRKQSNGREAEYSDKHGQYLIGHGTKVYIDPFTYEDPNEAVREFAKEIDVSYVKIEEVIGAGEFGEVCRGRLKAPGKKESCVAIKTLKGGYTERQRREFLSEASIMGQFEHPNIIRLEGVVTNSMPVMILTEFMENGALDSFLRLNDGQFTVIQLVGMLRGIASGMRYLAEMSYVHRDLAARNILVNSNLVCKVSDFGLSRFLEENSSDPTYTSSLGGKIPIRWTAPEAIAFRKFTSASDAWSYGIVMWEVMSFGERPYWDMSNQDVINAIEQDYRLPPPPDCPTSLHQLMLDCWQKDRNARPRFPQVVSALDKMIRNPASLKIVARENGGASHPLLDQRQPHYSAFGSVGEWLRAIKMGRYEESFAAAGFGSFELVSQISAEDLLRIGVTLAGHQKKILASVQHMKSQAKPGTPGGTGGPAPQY

[8] = target: T3, Ephrin type-B receptor 4 (Homo sapiens); conditions: at 10 µM
[9] = target: Focal adhesion kinase 1 (Homo sapiens) (UniProt Q05397); conditions: at 1 µM
[10] = target: Ephrin type-A receptor 5 (Homo sapiens) (UniProt P54756); conditions: at 10 µM
[11] = target: T4, Ephrin type-B receptor 1 (Homo sapiens) (UniProt P54762); conditions: at 10 µM
T4 sequence (whole entry): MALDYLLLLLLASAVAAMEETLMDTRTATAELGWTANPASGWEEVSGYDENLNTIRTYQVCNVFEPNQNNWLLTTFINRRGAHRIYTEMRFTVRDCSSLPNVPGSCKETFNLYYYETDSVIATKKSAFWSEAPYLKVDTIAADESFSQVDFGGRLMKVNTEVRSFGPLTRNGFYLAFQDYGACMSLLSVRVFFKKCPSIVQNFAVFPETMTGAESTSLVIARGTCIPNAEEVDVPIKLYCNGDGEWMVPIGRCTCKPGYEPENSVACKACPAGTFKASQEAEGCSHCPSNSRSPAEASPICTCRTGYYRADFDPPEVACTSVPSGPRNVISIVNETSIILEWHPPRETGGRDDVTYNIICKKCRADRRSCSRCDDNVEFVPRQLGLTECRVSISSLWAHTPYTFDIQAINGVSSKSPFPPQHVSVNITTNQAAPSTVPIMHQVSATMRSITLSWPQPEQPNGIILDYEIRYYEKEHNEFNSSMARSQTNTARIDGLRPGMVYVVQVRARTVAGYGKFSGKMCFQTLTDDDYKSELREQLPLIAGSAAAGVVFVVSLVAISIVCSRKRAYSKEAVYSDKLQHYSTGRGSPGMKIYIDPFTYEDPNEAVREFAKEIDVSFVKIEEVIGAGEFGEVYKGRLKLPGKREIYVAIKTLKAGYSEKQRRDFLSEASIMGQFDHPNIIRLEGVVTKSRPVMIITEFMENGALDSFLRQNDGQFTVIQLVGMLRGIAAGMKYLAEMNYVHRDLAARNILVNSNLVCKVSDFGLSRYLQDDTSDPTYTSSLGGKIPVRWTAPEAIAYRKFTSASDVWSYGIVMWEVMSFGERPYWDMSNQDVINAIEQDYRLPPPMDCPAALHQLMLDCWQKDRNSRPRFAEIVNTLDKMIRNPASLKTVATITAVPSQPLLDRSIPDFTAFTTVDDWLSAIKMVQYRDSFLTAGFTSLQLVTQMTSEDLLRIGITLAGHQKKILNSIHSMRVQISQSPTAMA

Ephrin type-A receptor 5 (Homo sapiens), sequence (P54756 whole entry): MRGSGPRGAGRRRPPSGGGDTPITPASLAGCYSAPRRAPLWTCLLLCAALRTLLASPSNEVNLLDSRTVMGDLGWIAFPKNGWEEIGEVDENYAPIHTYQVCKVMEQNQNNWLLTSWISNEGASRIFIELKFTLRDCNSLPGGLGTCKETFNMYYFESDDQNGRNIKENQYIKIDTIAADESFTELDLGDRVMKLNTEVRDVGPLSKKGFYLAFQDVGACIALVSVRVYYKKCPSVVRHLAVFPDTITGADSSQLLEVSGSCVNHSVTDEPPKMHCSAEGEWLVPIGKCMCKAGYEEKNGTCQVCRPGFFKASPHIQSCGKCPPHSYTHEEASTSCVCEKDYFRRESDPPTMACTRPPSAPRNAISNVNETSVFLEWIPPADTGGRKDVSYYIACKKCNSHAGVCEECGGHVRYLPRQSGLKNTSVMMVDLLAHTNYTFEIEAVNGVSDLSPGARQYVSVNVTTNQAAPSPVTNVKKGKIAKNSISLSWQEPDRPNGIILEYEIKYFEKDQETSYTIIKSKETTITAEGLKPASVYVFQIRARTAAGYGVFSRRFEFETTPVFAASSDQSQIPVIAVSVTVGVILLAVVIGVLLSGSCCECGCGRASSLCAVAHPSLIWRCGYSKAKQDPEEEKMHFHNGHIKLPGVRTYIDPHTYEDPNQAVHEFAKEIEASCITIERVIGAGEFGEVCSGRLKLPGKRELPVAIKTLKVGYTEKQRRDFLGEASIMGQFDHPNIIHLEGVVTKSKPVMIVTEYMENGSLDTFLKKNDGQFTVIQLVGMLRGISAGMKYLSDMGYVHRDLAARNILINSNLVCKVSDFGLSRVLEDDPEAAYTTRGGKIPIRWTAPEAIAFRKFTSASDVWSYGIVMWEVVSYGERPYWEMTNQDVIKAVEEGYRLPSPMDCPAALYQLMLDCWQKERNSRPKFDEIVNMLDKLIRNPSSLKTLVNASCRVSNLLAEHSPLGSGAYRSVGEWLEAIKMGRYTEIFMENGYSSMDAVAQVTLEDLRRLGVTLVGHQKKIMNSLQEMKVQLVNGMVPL
Ephrin type-A receptor 7 (Homo sapiens), sequence (Q15375 28-998 limits assumed): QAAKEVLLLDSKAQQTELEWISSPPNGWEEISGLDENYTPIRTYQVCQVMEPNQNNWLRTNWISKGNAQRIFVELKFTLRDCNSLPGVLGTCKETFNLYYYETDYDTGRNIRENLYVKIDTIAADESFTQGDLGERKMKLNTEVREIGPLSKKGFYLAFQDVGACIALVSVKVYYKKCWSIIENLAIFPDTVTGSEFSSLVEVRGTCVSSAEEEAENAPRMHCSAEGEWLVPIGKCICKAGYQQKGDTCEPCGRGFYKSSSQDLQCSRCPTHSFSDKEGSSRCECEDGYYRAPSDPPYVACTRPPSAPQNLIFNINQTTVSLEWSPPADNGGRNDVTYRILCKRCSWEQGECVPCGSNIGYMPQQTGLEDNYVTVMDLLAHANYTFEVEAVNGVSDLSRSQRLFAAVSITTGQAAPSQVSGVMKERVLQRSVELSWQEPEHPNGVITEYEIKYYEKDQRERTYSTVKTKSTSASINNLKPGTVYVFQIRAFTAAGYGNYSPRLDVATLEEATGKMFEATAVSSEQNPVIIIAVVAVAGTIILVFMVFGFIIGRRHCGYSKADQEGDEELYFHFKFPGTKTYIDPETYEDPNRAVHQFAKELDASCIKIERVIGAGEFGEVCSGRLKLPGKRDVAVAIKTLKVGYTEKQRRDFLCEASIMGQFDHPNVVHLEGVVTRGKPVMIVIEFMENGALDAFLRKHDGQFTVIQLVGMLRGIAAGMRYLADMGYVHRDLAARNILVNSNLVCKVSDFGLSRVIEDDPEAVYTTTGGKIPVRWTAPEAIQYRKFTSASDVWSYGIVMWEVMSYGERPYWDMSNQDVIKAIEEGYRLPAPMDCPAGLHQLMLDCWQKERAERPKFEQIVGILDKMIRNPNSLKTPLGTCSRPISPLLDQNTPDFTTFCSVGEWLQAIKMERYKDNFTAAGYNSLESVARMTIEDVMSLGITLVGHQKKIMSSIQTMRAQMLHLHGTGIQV
Focal adhesion kinase 1 (Homo sapiens), sequence (Q05397 2-1052 limits assumed): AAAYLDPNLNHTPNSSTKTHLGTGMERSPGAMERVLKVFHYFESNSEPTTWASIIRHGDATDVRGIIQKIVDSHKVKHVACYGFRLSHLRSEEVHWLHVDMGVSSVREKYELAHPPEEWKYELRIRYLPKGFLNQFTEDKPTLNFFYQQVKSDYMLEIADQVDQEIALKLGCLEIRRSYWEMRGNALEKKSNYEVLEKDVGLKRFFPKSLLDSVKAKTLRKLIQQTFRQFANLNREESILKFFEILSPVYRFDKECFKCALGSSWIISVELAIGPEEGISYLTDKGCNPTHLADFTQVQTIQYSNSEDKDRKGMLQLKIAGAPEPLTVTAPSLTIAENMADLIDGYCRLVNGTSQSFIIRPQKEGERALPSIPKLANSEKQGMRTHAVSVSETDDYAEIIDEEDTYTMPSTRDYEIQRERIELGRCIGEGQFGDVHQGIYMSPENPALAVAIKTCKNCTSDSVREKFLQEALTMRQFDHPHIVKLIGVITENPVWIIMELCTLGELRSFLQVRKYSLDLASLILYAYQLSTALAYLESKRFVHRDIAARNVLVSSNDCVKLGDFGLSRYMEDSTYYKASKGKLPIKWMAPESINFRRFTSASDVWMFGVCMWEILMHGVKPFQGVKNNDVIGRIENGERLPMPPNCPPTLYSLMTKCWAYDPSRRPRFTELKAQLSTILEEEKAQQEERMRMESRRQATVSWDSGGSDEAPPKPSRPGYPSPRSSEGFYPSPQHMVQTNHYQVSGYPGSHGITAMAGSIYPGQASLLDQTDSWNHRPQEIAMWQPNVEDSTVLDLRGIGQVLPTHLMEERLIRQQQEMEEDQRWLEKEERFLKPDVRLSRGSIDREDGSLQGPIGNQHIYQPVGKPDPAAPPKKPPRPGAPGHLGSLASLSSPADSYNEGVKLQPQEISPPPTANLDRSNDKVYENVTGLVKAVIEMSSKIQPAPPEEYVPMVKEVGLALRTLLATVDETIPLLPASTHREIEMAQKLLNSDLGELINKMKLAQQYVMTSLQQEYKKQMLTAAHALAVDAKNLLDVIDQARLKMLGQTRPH

Structure (SMILES): COc1ccc(-c2cnc3c(-c4ccsc4)cnn3c2)cc1
- residual activity [1]: 87%
- residual activity [2]: 95%
- residual activity [3]: 95%
- residual activity [4]: 95%
- residual activity [5]: 98%
- residual activity [6]: 99%
- residual activity [7]: 123%
- residual activity [8]: 122%
- residual activity [9]: 141%

Structure (SMILES): O=C1C(Cl)=C(N2C(=O)CCC2=O)C(=O)c2ccccc21
- residual activity [1]: 89%
- residual activity [2]: 119%
- residual activity [10]: 96%
- residual activity [3]: 99%
- residual activity [4]: 92%
- residual activity [5]: 96%
- residual activity [6]: 92%
- residual activity [11]: 93%
- residual activity [7]: 93%
- residual activity [8]: 81%
- residual activity [9]: 93%
